# From PubChem
# A selection: hits, their analogues and other compounds. The true share with any hit is near 6.9%.
# VDR inh – vitamin D3 receptor (human) inhibition. actives 0.93% (n = 400,000). VDR-SRC2-3 peptide fluorescence polarization, 2 h. Potency, µM, without a hit: max response, negative = inhibition, hits mostly inhibitors. P11473; also: % is scaled to controls: 0 for no effect and ±100 for the full control effect
#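 Fluorescence polarization assay measuring small-molecule disruption of VDR binding to the coregulator peptide SRC2-3. Compounds were pin-transferred (23 nl) into the reagent mix and incubated 2 h at room temperature before reading.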
# JMJD2A Tudor – JMJD2A Tudor domain (human) inhibition | O75164 | AlphaScreen JMJD2A-Tudor / H3K4me3 peptide binding | Potency, µM (top dose mostly 114 µM), inactives show at the top dose activity change, negative = inhibition, most hits filed as inhibitors | actives 4.4% (n = 390,000); also: % is scaled to controls: 0 for no effect and ±100 for the full control effect; nearly all actives have a fitted effect of over 50% in size
# PLK1 PBD inh – PLK1 (human) polo-box domain binding inhibition; P53350; Plk1 PBD binding of FITC phosphopeptide, fluorescence polarization; Potency, µM, for the others: max response, negative = inhibition, actives largely listed as inhibitors; actives 2.8% (n = 360,000); also: series mostly up to about 57 µM; % is scaled to controls: 0 for no effect and ±100 for the full control effect; nearly all actives have a fitted effect of over 65% in size
# BAZ2B block – blocks human BAZ2B. Q9UIF8. AlphaScreen BAZ2B-H3K14Ac peptide displacement. AID 504333. Potency, µM (doses to about 114 µM), for inactives: at the highest dose activity change, negative = inhibition, usual class: inhibitors. actives 4.4% (n = 360,000); also: % is scaled to controls: 0 for no effect and ±100 for the full control effect; nearly all actives have a fitted effect of over 60% in size
#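 AlphaScreen displacement: compounds (up to 110uM) incubated 30 min at room temperature with a preformed 50 nM BAZ2B/50 nM biotinylated H3K14Ac peptide complex in PBS pH 7.4 with Tween-20. Donor and acceptor beads at 10 ug/mL final added, 20 min light-protected before reading.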
# HP1b binding inh – inhibitors of HP1-beta chromodomain binding to methylated histone tails; P83916; AlphaScreen HP1-beta / biotin-H3K9me3 peptide binding; Potency, µM (titrated, usually from 114 µM), inactives show at the highest dose activity change, negative = inhibition, most hits filed as inhibitors; actives 0.56% (n = 390,000); also: nearly all actives have a fitted effect of over 70% in size
#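 AlphaScreen: HP1-beta (50 nM) preformed 30 min with biotin-H3(1-18)K9me3 peptide (50 nM) in PBS pH 7.4, 0.01% Tween-20. Compound added for 30 min at RT, then streptavidin donor/nickel chelate acceptor beads (10 ug/mL) for 30 min.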
# L3MBTL1 block – inhibitors of human L3MBTL1. actives 0.66% (n = 230,000). Potency, µM (highest dose often 57.1 µM), without a hit: top-dose activity, negative = inhibition, hits mostly inhibitors. AID 485360. AlphaScreen L3MBTL1–H3K9me1 peptide binding; also: % is scaled to controls: 0 for no effect and ±100 for the full control effect; nearly all actives have a fitted effect of over 60% in size
# Target sequence (Q9Y468 whole entry, looked up): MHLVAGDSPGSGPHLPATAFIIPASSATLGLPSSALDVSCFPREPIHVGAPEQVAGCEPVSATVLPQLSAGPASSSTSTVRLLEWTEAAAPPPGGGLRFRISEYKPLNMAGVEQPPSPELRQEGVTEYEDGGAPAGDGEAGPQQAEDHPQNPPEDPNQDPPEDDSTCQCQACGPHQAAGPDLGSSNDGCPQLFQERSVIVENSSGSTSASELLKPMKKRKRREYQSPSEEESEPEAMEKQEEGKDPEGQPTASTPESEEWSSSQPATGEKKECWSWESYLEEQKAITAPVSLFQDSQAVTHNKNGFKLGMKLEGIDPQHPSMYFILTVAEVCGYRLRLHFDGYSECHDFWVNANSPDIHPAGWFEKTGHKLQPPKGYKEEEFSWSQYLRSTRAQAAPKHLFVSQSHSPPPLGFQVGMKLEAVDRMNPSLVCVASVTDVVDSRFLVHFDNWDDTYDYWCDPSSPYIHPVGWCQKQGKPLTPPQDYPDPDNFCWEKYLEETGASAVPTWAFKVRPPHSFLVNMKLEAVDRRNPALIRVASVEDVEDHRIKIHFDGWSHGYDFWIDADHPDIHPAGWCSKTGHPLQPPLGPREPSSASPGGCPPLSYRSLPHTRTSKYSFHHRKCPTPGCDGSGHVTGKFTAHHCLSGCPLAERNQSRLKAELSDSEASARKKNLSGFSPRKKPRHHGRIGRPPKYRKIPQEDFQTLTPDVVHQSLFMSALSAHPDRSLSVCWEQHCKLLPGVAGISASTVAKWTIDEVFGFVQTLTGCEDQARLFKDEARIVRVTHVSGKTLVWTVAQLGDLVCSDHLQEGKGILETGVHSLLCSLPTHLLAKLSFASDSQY
#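 AlphaScreen assay: L3MBTL1 (50 nM final) was preincubated 30 min at room temperature with biotinylated H3(1-15)K9me1 peptide (75 nM final), then 30 min with library compounds; streptavidin donor and nickel chelate acceptor beads (10 ug/mL final) added, 30 min dark.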
# Numbers without * were called inactive; ? = inconclusive; / = not tested or not shown; ! = not confirmed by another sample; [ ] = dose if it differs, or a comment. Calls follow the shape of the dose curve; as a rule, active = well fitted curve in the direction sought with a large enough effect; inconclusive = small, poorly fitted or top-dose-only effect, or another doubt; inactive = no such curve, though single readings can be large; an effect the other way counts as inactive or inconclusive. Potency is read from the fitted curve at half-maximal effect.
SMILES,VDR inh,JMJD2A Tudor,PLK1 PBD inh,BAZ2B block,HP1b binding inh,L3MBTL1 block
CCc1nc(SCC(=O)NNC(=O)c2ccc(OC)cc2)c2ccccc2n1,-18%,50µM*,?,-21%,-12%,7%
Fc1cccc(Cl)c1/C=N/n1c(-c2cccnc2)n[nH]c1=S,-18%,3.2µM*,17µM*,?,3%,/
CC1OC(OCC2OC(Oc3c(-c4ccc(O)cc4)oc4cc(O)cc(O)c4c3=O)C(O)C(O)C2O)C(O)C(O)C1O (stereo not drawn),1%,?,-7%,?,-2%,14µM*
Cc1ccc(CCNC(=O)CS(=O)Cc2nc(-c3ccccc3C)oc2C)cc1 (stereo not drawn),-11%,-28%,/,?,2%,/
CCN1C(=O)/C(=C2\SC(=S)N(c3c(C)n(C)n(-c4ccccc4)c3=O)C2=O)c2ccccc21,-8%,-4%,-7%,-1%,16%,4%
COCC(=O)OCC(=O)N1N=C(c2ccc(Cl)cc2)CC1c1ccco1 (stereo not drawn),-23%,-31%,-8%,?,-8%,-16%
CCOC(=O)[C@]12CCC=C1N(Cc1ccco1)C(=O)[C@H](CC(=O)N1CCCCC1)C2,/,/,-13%,/,/,/
CN(C(=O)c1ccc(S(=O)(=O)N2CCOCC2)cc1)C1CCS(=O)(=O)C1 (stereo not drawn),-14%,6%,-4%,-1%,35%,-4%
Clc1ccc(N2CCN(Cc3ccco3)CC2)cc1,12%,1.8µM*,-14%,50µM*,?,-1%
CCn1ncc(/C=C2/SC(=S)NC2=O)c1C,-1%,-8%,-4%,-33%,21%,-2%
CN1CCN(c2ccc(C(=O)c3ccc(Br)cc3)cc2[N+](=O)[O-])CC1,-8%,22µM*,-15%,40µM*,?,-25%
c1cc2c(cc1C1CCCCC1)c1c3n2CCCNC3CCC1 (stereo not drawn),7%,45µM*,-1%,35µM*,?,-14%
O=c1nc2cccc3c2=c(/c1=C(\O)c1ccccc1)c1ccccc1c3=O,0%,-30%,-10%,89µM*,36%,-29%
COc1ccccc1C(NC(C)=O)c1cc(Cl)c2cccnc2c1O (stereo not drawn),-4%,?,-1%,-13%,36%,/
O=C(CN1CCN(S(=O)(=O)c2ccc(F)c(Cl)c2)CC1)N1CCc2ccccc2C1,-6%,-10%,3%,/,27%,/
CN(C)/C=N/c1nc2nccc(-c3ccc(F)cc3)n2n1,-6%,-5%,-15%,1%,42%,-7%
COc1cc(/C=C/[N+](=O)[O-])ccc1OC(=O)c1cc2ccccc2oc1=O,?,-17%,13µM*,?,47%,-7%
COc1ccc(OCC(=O)N/N=C2\CCCCc3ccccc32)cc1,-26%,14µM*,11µM*,-31%,8%,-2%[11.4 µM]
Cc1[nH]n(-c2ccccc2)c(=O)c1C(C[N+](=O)[O-])c1ccc(F)cc1 (stereo not drawn),?,-32%,?,?,8%,-1%
O=c1cc(CO)oc(CN2CCN(c3cccc(C(F)(F)F)c3)CC2)c1O,4%,-16%,1%,?,24%,/
Cc1ccc(C)n1-c1ccc(N2CCOCC2)cc1,-7%,?,-8%,?,-22%,-9%
COc1ccc(/C=C/C(=O)c2cc3cccc(OC)c3oc2=O)cc1,?,-20%,-18%,-24%,6%,-21%
COC(=O)c1cc(NC(=O)Cc2ccc(OC)c(OC)c2)cc(C(=O)OC)c1,?,45µM*,27µM*,3%,3%,2%
CCC(C)NCCOc1ccc(C(C)(C)c2ccccc2)cc1 (stereo not drawn),17%,2.8µM*,-4%,?,?,-8%
C/C=C1\COC(C(=O)NCc2ccccc2)(C(F)(F)F)C=C1C=C1CCCCC1 (stereo not drawn),79µM*!,8%,-14%,/,77%,/
SMILES,VDR inh,JMJD2A Tudor,PLK1 PBD inh,BAZ2B block,HP1b binding inh,L3MBTL1 block
Cn1c(=O)n(C)c2cc(/C=C3/SC(=O)N(CC(=O)N4CCOCC4)C3=O)ccc21,-21%,-2%,0%,50µM*,14%,0%
O=C(Cn1cnc([N+](=O)[O-])n1)c1ccccc1,10%,-14%,-15%,4%,7%,4%
N#Cc1ccc(N2C(=O)[C@@H]3C(C(=O)c4ccc5ccccc5n4)=NN[C@@H]3C2=O)cc1,-30%,-17%,-7%,?,54%,5%
COc1ccc(NC(=S)N2CCN(S(=O)(=O)c3ccc(OC)cc3)CC2)cc1,-11%,89µM*,-3%,?,10%,/
CCOc1cccc(-c2c(C(=O)N/N=C(\C)c3ccccn3)nnn2-c2nonc2N)c1,-8%,25µM*,-4%,13µM*,12%[57 µM],/
CCn1c(C(=O)N2CCC(C(=O)N3CCN(c4cc(C)ccc4C)CC3)CC2)cc2sccc21,2%,22µM*,/,22µM*,?,/
COCCCn1c(=O)c2ccccc2n(Cc2ccccc2)c1=O,-16%,-5%,-8%,?,41%,-2%
COc1ccc(N2CCN(CCCNC(=O)c3c(C)nn(-c4ccc(F)cc4)c3-n3cccc3)CC2)cc1,-7%,?,/,50µM*,-11%,/
COc1ccc(NS(=O)(=O)c2ccc3c(c2)CC(C)N3C(C)=O)c(OC)c1 (stereo not drawn),8%,5%,/,2%,54%,/
CC1CCCN(CCOCCOc2ccc(Br)cc2Cl)C1 (stereo not drawn),-22%,2.8µM*,-10%,?,?,6%
COCOc1cc(OC)ccc1C(=O)/C=C/c1cccc(C(F)(F)F)c1,28µM*,/,/,/,/,/
CN(C)c1ccc(NS(=O)(=O)c2cc(Cl)ccc2Cl)cc1,4%,56µM*,2%,35µM*,50µM*,-18%
O=C(Cc1ccccc1)NC1CCSc2ccccc21 (stereo not drawn),-19%,-26%,-12%,-16%,24%,/
COC(=O)N1CCC[C@@]2(CCN(C(=O)Nc3ccccc3)C2)C1,0%,/,/,/,/,/
Cc1cc(C(=O)N2CCN(c3cccc(Cl)c3)CC2)c2c(C)nn(-c3ccccc3Cl)c2n1,-18%,-23%,/,-30%,20%,/
COc1ccc(/C(C)=N/NC(=O)c2ccc(N(C)C)cc2)cc1,-5%,-13%,-8%,-4%,30%,-5%
COc1ccc(-c2nc3ccccc3o2)cc1NC(=O)c1cccnc1,14%,-12%,/,?,23%,/
